Laboratory results taken from PubChem BioAssay (NCATS).
“And” between values parts separate entries of the source, which are not always exact repeats. Equal entries are not always repeated. Records with an inconclusive call do not appear. A call without a number means that no potency is given here. The source made the active and inactive calls. The call rests on the fitted dose curve; in most records, active means well fitted curve in the direction sought with a large enough effect; inconclusive means small, poorly fitted or top-dose-only effect, or another doubt; inactive means no such curve, though single readings can be large; an effect the other way counts as inactive or inconclusive.

Columns and labels:
[1] = qHTS of pediatric cancer cell lines to identify multiple opportunities for drug repurposing: Primary screen for A673 cells (AID 1347092); further: nearly all actives have a fitted effect of over 45% in size; further: potency means the concentration at half of the fitted maximal effect
Method in brief: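 48 h compound exposure, A673, 500-1,000 cells/well, 37 degrees C/5% CO2. MIPE: 11-point, 0.78 nM-46 µM; NPC: 8-point, 0.59 nM-46 µM (final). Readout CellTiter-Glo luminescence after 15 min RT.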

[2] = qHTS of pediatric cancer cell lines to identify multiple opportunities for drug repurposing: Primary screen for SK-N-MC cells (AID 1347093); further: potency means the concentration at half of the fitted maximal effect
Method in brief: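 Metabolically active cells were quantified by ATP-dependent luminescence (CellTiter-Glo, 15 min at room temperature) following 48 h treatment. Cells had been plated at 500-1,000 per well and settled for 5 h beforehand.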

[3] = qHTS of pediatric cancer cell lines to identify multiple opportunities for drug repurposing: Primary screen for NB-EBc1 cells (AID 1347095); further: potency means the concentration at half of the fitted maximal effect
Method in brief: (§1)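 Plated cells (500-1,000 per well, growth media) were allowed to settle for 5 hours, treated with compound dilutions for 48 hours, then lysed with CellTiter-Glo for 15 min at room temperature before luminescence reading.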

[4] = qHTS of pediatric cancer cell lines to identify multiple opportunities for drug repurposing: Primary screen for U-2 OS cells (AID 1347096); further: nearly all actives have a fitted effect of over 50% in size; further: potency means the concentration at half of the fitted maximal effect
Method in brief: (§2)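 Cells (500-1,000/well) rested 5 h, then received compounds for 48 h; metabolically active cells were measured by CellTiter-Glo luminescence. Final concentrations spanned up to 46 µM (MIPE, 11-point) or 0.59 nM-46 µM (NPC, 8-point) in primary screens, 11-point in follow-ups.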

[5] = qHTS of pediatric cancer cell lines to identify multiple opportunities for drug repurposing: Primary screen for Saos-2 cells (AID 1347097); further: nearly all actives have a fitted effect of over 40% in size; further: potency means the concentration at half of the fitted maximal effect
Method in brief: as §1

[6] = qHTS of pediatric cancer cell lines to identify multiple opportunities for drug repurposing: Primary screen for SK-N-SH cells (AID 1347098); further: nearly all actives have a fitted effect of over 65% in size; further: potency means the concentration at half of the fitted maximal effect
Method in brief: as §2

[7] = qHTS of pediatric cancer cell lines to identify multiple opportunities for drug repurposing: Primary screen for LAN-5 cells (AID 1347100); further: potency means the concentration at half of the fitted maximal effect
Method in brief: as §2

[8] = qHTS of pediatric cancer cell lines to identify multiple opportunities for drug repurposing: Primary screen for BT-12 cells (AID 1347101); further: nearly all actives have a fitted effect of over 25% in size; further: potency means the concentration at half of the fitted maximal effect
Method in brief: as §2

[9] = qHTS of pediatric cancer cell lines to identify multiple opportunities for drug repurposing: Primary screen for Rh18 cells (AID 1347102); further: nearly all actives have a fitted effect of over 65% in size; further: potency means the concentration at half of the fitted maximal effect
Method in brief: as §2

[10] = qHTS of pediatric cancer cell lines to identify multiple opportunities for drug repurposing: Primary screen for OHS-50 cells (AID 1347103); further: nearly all actives have a fitted effect of over 40% in size; further: potency means the concentration at half of the fitted maximal effect
Method in brief: as §2

[11] = qHTS of pediatric cancer cell lines to identify multiple opportunities for drug repurposing: Primary screen for RD cells (AID 1347104); further: nearly all actives have a fitted effect of over 55% in size; further: potency means the concentration at half of the fitted maximal effect
Method in brief: as §1

[12] = qHTS of pediatric cancer cell lines to identify multiple opportunities for drug repurposing: Primary screen for MG 63 (6-TG R) cells (AID 1347105); further: nearly all actives have a fitted effect of over 50% in size; further: potency means the concentration at half of the fitted maximal effect
Method in brief: as §1

[13] = qHTS of pediatric cancer cell lines to identify multiple opportunities for drug repurposing: Primary screen for control Hh wild type fibroblast cells (AID 1347106);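 further: series mostly up to about 46 µM; a drop in luminescence marks cytotoxicity and a rise apparent proliferation; nearly all actives have a fitted effect of over 55% in size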
Method in brief: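 Viability after 48 h compound treatment at 37C, 500-1,000 cells/well, read as ATP luminescence with CellTiter-Glo. Primary screens used 11-point (MIPE, 0.78 nM-46 µM) or 8-point (NPC, 0.59 nM-46 µM) final concentrations; follow-up screens used 11-point dilutions.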

[14] = qHTS of pediatric cancer cell lines to identify multiple opportunities for drug repurposing: Primary screen for Rh30 cells (AID 1347107); further: series mostly up to about 46 µM; nearly all actives have a fitted effect of over 75% in size
Method in brief: as §2

[15] = qHTS of pediatric cancer cell lines to identify multiple opportunities for drug repurposing: Primary screen for Rh41 cells (AID 1347108); further: nearly all actives have a fitted effect of over 70% in size; further: potency means the concentration at half of the fitted maximal effect
Method in brief: as §1

[16] = qHTS of pediatric cancer cell lines to identify multiple opportunities for drug repurposing: Primary screen for BT-37 cells (AID 1347094); further: potency means the concentration at half of the fitted maximal effect
Method in brief: as §1

[17] = qHTS of pediatric cancer cell lines to identify multiple opportunities for drug repurposing: Primary screen for NB1643 cells (AID 1347099); further: nearly all actives have a fitted effect of over 50% in size; further: potency means the concentration at half of the fitted maximal effect
Method in brief: as §1

[18] = qHTS of pediatric cancer cell lines to identify multiple opportunities for drug repurposing: Confirmatory screen for NB1643 cells (AID 1347109); further: nearly all actives have a fitted effect of over 45% in size; further: potency means the concentration at half of the fitted maximal effect
Method in brief: as §2

[19] = qHTS of pediatric cancer cell lines to identify multiple opportunities for drug repurposing: Confirmatory screen for A673 cells (AID 1347110);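 further: potency means the concentration at half of the fitted maximal effect; cells exposed to compound for 48 h before the viability read; nearly all actives have a fitted effect of over 65% in size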
Method in brief: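 Concentration-response curves came straight from titrations: 11 points (0.78 nM to 46 µM) for MIPE and several concentrations (0.59 nM to 46 µM) for NPC in primary, 11 points in follow-up. Readout: ATP luminescence at 48 h.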

[20] = qHTS of pediatric cancer cell lines to identify multiple opportunities for drug repurposing: Confirmatory screen for SK-N-MC cells (AID 1347111);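 further: potency means the concentration at half of the fitted maximal effect; cells exposed to compound for 48 h before the readout; nearly all actives have a fitted effect of over 70% in size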
Method in brief: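 Seed 500-1,000 cells/well; rest 5 h at 37 degrees C. Pin-transfer compounds, 11-point titration. Incubate 48 h. Add CellTiter-Glo, 15 min RT, read luminescence.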

Structure (SMILES) | Potency [1] | Potency [2] | Potency [3] | Potency [4] | Potency [5] | Potency [6] | Potency [7] | Potency [8] | Potency [9] | Potency [10] | Potency [11] | Potency [12] | Potency [13] | outcome [14] | Potency [15] | Potency [16] | Potency [17] | Potency [18] | Potency [19] | Potency [20]
CCOC(=O)c1ncn2c1CN(C)C(=O)c1cc(F)ccc1-2 | inactive | inactive | inactive | inactive | inactive | inactive | inactive | inactive | inactive | inactive | inactive | inactive | inactive | inactive | inactive | – | – | – | – | –
Clc1ccc2c(c1)C(N1CCNCC1)=Nc1ccccc1O2 | inactive | inactive | inactive | inactive | inactive | inactive | inactive | inactive | inactive | inactive | inactive | inactive | – | inactive | inactive | inactive | – | – | – | –
COc1ccc(C2CNC(=O)C2)cc1OC1CCCC1 (configuration not stated) | inactive | inactive | inactive | inactive | inactive | inactive | inactive | inactive | inactive | inactive | inactive | inactive | – | inactive | inactive | inactive | – | – | – | –
CN1CCN(C2=Nc3cc(Cl)ccc3Nc3ccccc32)CC1 | inactive | inactive | inactive | inactive | inactive | 15.4 µM (active) | inactive | inactive | inactive | – | – | inactive | inactive | inactive | inactive | inactive | – | – | – | –
CN(C)C(=N)N=C(N)N | inactive | inactive | inactive | inactive | inactive | inactive | inactive | inactive | inactive | inactive | inactive | inactive | – | inactive | inactive | inactive | inactive | – | – | –
CN(C)CCCN1c2ccccc2CCc2ccc(Cl)cc21 | 469 nM (active) | 332 nM (active) and 23.7 µM (active) | inactive | – | 16.8 µM (active) | 1.52 µM (active) and 24.4 µM (active) | – | 19.3 µM (active) and 15.5 µM (active) | – | 13.7 µM (active) and 17.4 µM (active) | 1.48 µM (active) | – | – | inactive | inactive | 12.2 µM (active) and 24.6 µM (active) | – | – | – | –
O=C1c2c(O)ccc(O)c2C(=O)c2c(NCCNCCO)ccc(NCCNCCO)c21 | 590 nM (active) and 168 nM (active) | 235 nM (active) and 1 nM (active) | 74.3 nM (active) and 59.6 nM (active) | 18.7 µM (active) and 10.6 µM (active) | 1.66 µM (active) and 1.68 µM (active) | 383 nM (active) and 486 nM (active) | 83.3 nM (active) | 1.72 µM (active) and 490 nM (active) | 2.09 µM (active) and 2.37 µM (active) | 344 nM (active) and 49 nM (active) | 4.69 µM (active) and 6.68 µM (active) | 0.372 µM (active) | – | – | 4.18 µM (active) and 9.44 µM (active) | 243 nM (active) and 38.9 nM (active) | 469 nM (active) and 668 nM (active) | 0.369 µM (active) | 0.147 µM (active) | 0.208 µM (active)
NCCc1cnc[nH]1 | inactive | inactive | inactive | inactive | inactive | inactive | inactive | inactive | inactive | inactive | inactive | inactive | – | inactive | inactive | inactive | inactive | – | – | –
CC(C)(C)C(=O)Oc1ccc(S(=O)(=O)Nc2ccccc2C(=O)NCC(=O)O)cc1 | inactive | inactive | inactive | inactive | inactive | inactive | inactive | inactive | inactive | inactive | inactive | inactive | inactive | inactive | inactive | inactive | – | – | – | –
Cc1ccc(C(=O)Nc2ccc(S(=O)(=O)O)c3cc(S(=O)(=O)O)cc(S(=O)(=O)O)c23)cc1NC(=O)c1cccc(NC(=O)Nc2cccc(C(=O)Nc3cc(C(=O)Nc4ccc(S(=O)(=O)O)c5cc(S(=O)(=O)O)cc(S(=O)(=O)O)c45)ccc3C)c2)c1 | inactive | inactive | inactive | inactive | inactive | inactive | inactive | inactive | inactive | inactive | inactive | inactive | – | inactive | inactive | inactive | inactive | – | – | –
CN1CCN(CCCN2c3ccccc3Sc3ccc(Cl)cc32)CC1 | 9350 nM (active) | 41.8 nM (active) | inactive | inactive | 0.235 µM (active) | 24.4 µM (active) | 9350 nM (active) | 6.11 µM (active) | – | 9.68 µM (active) | 9.35 µM (active) and 26.6 µM (active) | – | inactive | inactive | inactive | 9.68 µM (active) | – | – | 7.37 µM (active) | 3.69 µM (active)
O=C(c1ccc(F)cc1)C1CCN(CCn2c(=O)[nH]c3ccccc3c2=O)CC1 | inactive | inactive | inactive | inactive | inactive | inactive | inactive | inactive | inactive | inactive | inactive | inactive | inactive | inactive | inactive | inactive | inactive | – | – | –
CC(C)Cc1ccc(C(C)C(=O)O)cc1 (configuration not stated) | inactive | inactive | inactive | inactive | inactive | inactive | inactive | inactive | inactive | inactive | inactive | inactive | inactive | inactive | inactive | – | inactive | inactive | 6.57 µM (active) | 3.69 µM (active)
CC[N+](CC)(CC)CCOc1cccc(OCC[N+](CC)(CC)CC)c1OCC[N+](CC)(CC)CC | inactive | inactive | inactive | inactive | inactive | inactive | inactive | inactive | inactive | inactive | inactive | inactive | inactive | inactive | inactive | – | – | – | – | –
CN(CCOc1ccc(NS(C)(=O)=O)cc1)CCc1ccc(NS(C)(=O)=O)cc1 | inactive | inactive | inactive | inactive | inactive | inactive | inactive | inactive | inactive | inactive | inactive | inactive | inactive | inactive | inactive | inactive | – | – | – | –
Cc1ccccc1N1C(=O)c2cc(S(N)(=O)=O)c(Cl)cc2NC1C (configuration not stated) | inactive | inactive | inactive | inactive | inactive | inactive | inactive | inactive | inactive | inactive | inactive | inactive | inactive | inactive | inactive | – | inactive | – | – | –
Cn1c(=O)c2c(ncn2C)n(C)c1=O | inactive | inactive | inactive | inactive | inactive | inactive | inactive | inactive | inactive | inactive | inactive | inactive | – | inactive | inactive | inactive | – | – | – | –
NC(=O)OCC(COC(N)=O)c1ccccc1 | inactive | inactive | inactive | inactive | – | inactive | inactive | inactive | inactive | inactive | inactive | inactive | – | inactive | inactive | inactive | – | – | – | –
CC(C)NCC(O)COc1ccc(CCOCC2CC2)cc1 (configuration not stated) | inactive | inactive | inactive | inactive | inactive | inactive | inactive | inactive | inactive | inactive | inactive | inactive | – | inactive | inactive | inactive | inactive | – | – | –
CN1C2CCC1CC(OC(=O)C(CO)c1ccccc1)C2 (configuration not stated) | inactive | inactive | inactive | inactive | inactive | – | inactive | inactive | inactive | inactive | inactive | inactive | inactive | inactive | inactive | inactive | – | – | – | –
CN1CCN2c3ccccc3Cc3ccccc3C2C1 (configuration not stated) | inactive | inactive | inactive | inactive | inactive | inactive | – | inactive | inactive | – | inactive | inactive | – | inactive | inactive | inactive | inactive | – | – | –
CC(=O)OCC(CCn1cnc2cnc(N)nc21)COC(C)=O | inactive | inactive | inactive | inactive | inactive | inactive | inactive | inactive | inactive | inactive | inactive | inactive | inactive | inactive | inactive | – | inactive | – | – | –
COC(=O)Nc1nc2ccc(C(=O)c3cccs3)cc2[nH]1 | 5.9 nM (active) | 4.7 nM (active) and 94.4 nM (active) | 1 nM (active) and 84.1 nM (active) | – | 4.7 nM (active) and 94.4 nM (active) | inactive | 3.3 nM (active) and 119 nM (active) | 19.3 nM (active) and 347 nM (active) | inactive | 8.6 nM (active) and 309 nM (active) | – | – | – | inactive | – | 15.3 nM (active) and 276 nM (active) | – | 0.522 µM (active) | 0.147 µM (active) | 0.147 µM (active)
NCCCCCC(=O)O | inactive | inactive | inactive | inactive | inactive | inactive | inactive | inactive | inactive | inactive | inactive | inactive | – | inactive | inactive | inactive | inactive | – | – | –
O=C1N(c2ccccc2)c2ccccc2C1(Cc1ccncc1)Cc1ccncc1 | inactive | inactive | inactive | inactive | inactive | inactive | inactive | inactive | inactive | inactive | inactive | inactive | inactive | inactive | inactive | inactive | – | – | – | –
